Results published in ChEMBL document CHEMBL3988442, “University of Dundee, Small-Polar-MMV Screening Library” (2021).
For some of these results: Entries with a potency or affinity are not part of this list.

Legend:
Design in all cases: scale not given: direction of the effect not stated beside the values
[1] = target: Protein translocase subunit SecA (Escherichia coli (strain K12)) (UniProt P10408); experiment: Assay to Identify E. coli SecA ATPase Inhibitors; type: functional; conditions: 30 µM
Sequence of Protein translocase subunit SecA (Escherichia coli (strain K12)) (P10408 whole entry): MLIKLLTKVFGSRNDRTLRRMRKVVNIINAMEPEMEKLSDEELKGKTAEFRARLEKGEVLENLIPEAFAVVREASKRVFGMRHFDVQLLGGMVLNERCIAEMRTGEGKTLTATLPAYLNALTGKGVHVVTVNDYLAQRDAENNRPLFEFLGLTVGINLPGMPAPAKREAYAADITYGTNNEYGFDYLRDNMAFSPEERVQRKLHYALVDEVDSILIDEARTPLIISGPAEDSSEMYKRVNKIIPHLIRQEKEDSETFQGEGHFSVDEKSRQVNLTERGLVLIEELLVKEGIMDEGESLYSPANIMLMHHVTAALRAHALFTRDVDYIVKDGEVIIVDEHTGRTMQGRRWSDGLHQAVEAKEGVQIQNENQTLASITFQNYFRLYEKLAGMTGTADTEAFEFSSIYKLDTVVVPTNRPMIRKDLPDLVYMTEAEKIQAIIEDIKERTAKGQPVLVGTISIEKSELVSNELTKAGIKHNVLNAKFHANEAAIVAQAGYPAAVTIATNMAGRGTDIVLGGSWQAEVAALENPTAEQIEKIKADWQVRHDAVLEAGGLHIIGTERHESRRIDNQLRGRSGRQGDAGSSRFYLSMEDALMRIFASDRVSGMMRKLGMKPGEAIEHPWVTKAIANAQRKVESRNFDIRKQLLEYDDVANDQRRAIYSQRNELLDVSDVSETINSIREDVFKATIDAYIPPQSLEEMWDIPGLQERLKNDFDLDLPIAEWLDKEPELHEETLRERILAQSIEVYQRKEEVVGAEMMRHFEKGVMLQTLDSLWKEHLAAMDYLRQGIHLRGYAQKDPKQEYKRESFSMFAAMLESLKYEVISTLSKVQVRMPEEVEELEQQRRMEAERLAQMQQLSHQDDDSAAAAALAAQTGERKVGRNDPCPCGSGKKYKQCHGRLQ

[2] = target: T1, Ubiquitin-activating enzyme e1, putative (Leishmania donovani (strain BPK282A1)) (UniProt E9BSI1); experiment: Leishmania donovani Ubiquitin Activating Enzyme (LdE1); type: functional; conditions: 30 µM
T1 sequence (whole entry): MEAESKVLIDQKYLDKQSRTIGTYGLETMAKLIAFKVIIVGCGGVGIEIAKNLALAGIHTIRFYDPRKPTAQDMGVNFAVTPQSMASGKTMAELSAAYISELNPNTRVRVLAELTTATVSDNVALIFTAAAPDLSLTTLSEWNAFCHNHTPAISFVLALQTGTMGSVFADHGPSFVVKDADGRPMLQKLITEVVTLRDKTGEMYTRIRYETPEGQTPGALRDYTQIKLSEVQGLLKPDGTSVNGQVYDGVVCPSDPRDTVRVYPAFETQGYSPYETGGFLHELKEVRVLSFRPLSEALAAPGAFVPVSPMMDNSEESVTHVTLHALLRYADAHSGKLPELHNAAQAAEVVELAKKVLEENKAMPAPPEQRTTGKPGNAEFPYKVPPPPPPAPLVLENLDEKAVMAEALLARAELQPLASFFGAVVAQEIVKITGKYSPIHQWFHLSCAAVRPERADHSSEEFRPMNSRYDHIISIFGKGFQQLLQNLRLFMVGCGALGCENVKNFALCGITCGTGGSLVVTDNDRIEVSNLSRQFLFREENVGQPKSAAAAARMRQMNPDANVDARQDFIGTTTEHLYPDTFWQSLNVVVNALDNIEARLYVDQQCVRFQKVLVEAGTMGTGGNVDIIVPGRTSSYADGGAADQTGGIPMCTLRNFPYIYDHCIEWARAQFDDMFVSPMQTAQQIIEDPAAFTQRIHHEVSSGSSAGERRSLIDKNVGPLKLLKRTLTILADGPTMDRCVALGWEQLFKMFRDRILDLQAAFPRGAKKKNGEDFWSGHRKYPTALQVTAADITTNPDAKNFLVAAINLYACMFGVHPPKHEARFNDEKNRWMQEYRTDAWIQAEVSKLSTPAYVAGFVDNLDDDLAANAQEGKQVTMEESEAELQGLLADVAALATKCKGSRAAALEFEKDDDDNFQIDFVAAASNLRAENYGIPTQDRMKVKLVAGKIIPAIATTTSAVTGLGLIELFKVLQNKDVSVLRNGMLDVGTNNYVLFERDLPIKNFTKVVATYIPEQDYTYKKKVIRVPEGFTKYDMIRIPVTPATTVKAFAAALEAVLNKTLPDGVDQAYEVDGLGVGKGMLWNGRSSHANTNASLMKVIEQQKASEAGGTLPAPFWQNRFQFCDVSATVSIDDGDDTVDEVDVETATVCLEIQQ

[3] = target: Sialic acid-binding Ig-like lectin 9 (Homo sapiens) (UniProt Q9Y336); experiment: Hs-Siglec9 ALPHAscreen SOP 20170721; conditions: 10 µM
Sequence of Sialic acid-binding Ig-like lectin 9 (Homo sapiens) (Q9Y336 whole entry): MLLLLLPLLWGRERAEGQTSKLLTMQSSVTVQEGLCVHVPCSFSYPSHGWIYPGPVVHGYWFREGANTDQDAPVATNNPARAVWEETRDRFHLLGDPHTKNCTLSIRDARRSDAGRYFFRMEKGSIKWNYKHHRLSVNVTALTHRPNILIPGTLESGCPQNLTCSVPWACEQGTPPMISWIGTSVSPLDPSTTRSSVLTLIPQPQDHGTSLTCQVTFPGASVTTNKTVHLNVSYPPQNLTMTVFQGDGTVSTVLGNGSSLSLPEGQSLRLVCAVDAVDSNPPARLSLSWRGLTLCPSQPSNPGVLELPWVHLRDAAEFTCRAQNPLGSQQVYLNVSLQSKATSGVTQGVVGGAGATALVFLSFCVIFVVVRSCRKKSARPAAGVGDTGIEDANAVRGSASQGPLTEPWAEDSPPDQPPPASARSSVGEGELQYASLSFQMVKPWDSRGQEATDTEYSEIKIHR

[4] = tested on: Trypanosoma cruzi; experiment: Trypanosoma cruzi phosphomannomutase and mannose-1-phosphate guanylyltransferase assay; type: functional; conditions: 10 µM
[5] = target: T2, Arginase-2, mitochondrial (Homo sapiens) (UniProt P78540); experiment: in vitro enzyme assay to detect the production of urea directly proportional to the activity of Arginase II; type: functional; conditions: 33.3 µM; further: in the data most compounds retested in dose-response had high values
T2 sequence (whole entry): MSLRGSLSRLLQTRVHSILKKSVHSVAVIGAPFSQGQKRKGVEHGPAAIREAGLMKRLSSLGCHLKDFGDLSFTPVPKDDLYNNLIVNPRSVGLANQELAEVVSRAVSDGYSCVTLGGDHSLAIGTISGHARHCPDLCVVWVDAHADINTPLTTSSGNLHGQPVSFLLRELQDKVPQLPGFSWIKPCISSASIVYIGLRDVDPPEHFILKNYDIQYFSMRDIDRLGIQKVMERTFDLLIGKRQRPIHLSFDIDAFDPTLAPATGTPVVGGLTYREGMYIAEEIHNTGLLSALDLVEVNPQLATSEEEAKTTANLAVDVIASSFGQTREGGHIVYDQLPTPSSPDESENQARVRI

[6] = target: T3, Proteasome subunit beta (Trypanosoma cruzi) (UniProt O96673); experiment: Trypanosoma cruzi proteasome chymotrypsin-like activity (TcProtChymo) assay.; further: in the data most compounds retested in dose-response had high values; type: functional; conditions: 9.37 µM
T3 sequence (whole entry): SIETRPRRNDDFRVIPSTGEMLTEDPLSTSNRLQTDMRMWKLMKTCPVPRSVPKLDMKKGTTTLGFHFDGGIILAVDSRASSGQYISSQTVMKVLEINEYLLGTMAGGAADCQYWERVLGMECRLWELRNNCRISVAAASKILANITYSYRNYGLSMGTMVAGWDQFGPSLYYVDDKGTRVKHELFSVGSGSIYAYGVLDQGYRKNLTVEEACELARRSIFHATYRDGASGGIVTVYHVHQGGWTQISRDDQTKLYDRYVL

[7] = organism: Homo sapiens; experiment: To identify inhibition of the IFN signalling (Jak-Stat) pathway via expression of an eGFP reporter gene under the control of an IFN-stimulated response element (ISRE) containing MxA promoter.; type: functional; conditions: 30 µM
[8] = target: T4, Tyrosyl-tRNA synthetase, putative (Trypanosoma cruzi (strain CL Brener)) (UniProt Q4DSP6); experiment: Trypanosoma cruzi tyrosyl tRNA synthetase (TcYRS) _High Tyrosine SOP; type: functional; conditions: 30 µM; further: in the data most compounds retested in dose-response had high values
T4 sequence (whole entry): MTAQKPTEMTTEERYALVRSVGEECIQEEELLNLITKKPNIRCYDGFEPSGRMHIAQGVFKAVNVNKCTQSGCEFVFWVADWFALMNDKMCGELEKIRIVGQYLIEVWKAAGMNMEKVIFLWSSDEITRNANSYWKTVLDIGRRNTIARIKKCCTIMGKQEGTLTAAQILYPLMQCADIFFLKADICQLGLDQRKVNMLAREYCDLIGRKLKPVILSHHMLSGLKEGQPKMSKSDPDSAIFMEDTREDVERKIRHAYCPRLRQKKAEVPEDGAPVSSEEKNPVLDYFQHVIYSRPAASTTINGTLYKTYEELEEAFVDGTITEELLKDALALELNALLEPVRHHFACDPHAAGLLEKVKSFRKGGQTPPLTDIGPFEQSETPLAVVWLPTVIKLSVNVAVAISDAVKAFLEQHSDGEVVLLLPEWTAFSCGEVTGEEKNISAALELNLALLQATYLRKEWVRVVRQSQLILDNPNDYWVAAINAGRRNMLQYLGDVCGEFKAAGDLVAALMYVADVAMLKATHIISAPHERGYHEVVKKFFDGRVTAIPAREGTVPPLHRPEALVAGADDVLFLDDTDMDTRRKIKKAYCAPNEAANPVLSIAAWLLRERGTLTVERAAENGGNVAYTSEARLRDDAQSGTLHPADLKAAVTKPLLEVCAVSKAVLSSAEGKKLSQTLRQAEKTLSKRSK

[9] = target: T4, Tyrosyl-tRNA synthetase, putative (Trypanosoma cruzi (strain CL Brener)); experiment: Trypanosoma cruzi tyrosyl tRNA synthetase (TcYRS) SOP; type: functional; conditions: 30 µM
[10] = target: Chromo domain-containing protein 1 (Saccharomyces cerevisiae (strain ATCC 204508 / S288c) (Baker's yeast)) (UniProt P32657); experiment: ScCHD-1 Enzyme Inhibition Assay; type: functional; conditions: 30 µM; further: in the data most compounds retested in dose-response had high values
Sequence of Chromo domain-containing protein 1 (Saccharomyces cerevisiae (strain ATCC 204508 / S288c) (Baker's yeast)) (P32657 whole entry, the tested form may be a part): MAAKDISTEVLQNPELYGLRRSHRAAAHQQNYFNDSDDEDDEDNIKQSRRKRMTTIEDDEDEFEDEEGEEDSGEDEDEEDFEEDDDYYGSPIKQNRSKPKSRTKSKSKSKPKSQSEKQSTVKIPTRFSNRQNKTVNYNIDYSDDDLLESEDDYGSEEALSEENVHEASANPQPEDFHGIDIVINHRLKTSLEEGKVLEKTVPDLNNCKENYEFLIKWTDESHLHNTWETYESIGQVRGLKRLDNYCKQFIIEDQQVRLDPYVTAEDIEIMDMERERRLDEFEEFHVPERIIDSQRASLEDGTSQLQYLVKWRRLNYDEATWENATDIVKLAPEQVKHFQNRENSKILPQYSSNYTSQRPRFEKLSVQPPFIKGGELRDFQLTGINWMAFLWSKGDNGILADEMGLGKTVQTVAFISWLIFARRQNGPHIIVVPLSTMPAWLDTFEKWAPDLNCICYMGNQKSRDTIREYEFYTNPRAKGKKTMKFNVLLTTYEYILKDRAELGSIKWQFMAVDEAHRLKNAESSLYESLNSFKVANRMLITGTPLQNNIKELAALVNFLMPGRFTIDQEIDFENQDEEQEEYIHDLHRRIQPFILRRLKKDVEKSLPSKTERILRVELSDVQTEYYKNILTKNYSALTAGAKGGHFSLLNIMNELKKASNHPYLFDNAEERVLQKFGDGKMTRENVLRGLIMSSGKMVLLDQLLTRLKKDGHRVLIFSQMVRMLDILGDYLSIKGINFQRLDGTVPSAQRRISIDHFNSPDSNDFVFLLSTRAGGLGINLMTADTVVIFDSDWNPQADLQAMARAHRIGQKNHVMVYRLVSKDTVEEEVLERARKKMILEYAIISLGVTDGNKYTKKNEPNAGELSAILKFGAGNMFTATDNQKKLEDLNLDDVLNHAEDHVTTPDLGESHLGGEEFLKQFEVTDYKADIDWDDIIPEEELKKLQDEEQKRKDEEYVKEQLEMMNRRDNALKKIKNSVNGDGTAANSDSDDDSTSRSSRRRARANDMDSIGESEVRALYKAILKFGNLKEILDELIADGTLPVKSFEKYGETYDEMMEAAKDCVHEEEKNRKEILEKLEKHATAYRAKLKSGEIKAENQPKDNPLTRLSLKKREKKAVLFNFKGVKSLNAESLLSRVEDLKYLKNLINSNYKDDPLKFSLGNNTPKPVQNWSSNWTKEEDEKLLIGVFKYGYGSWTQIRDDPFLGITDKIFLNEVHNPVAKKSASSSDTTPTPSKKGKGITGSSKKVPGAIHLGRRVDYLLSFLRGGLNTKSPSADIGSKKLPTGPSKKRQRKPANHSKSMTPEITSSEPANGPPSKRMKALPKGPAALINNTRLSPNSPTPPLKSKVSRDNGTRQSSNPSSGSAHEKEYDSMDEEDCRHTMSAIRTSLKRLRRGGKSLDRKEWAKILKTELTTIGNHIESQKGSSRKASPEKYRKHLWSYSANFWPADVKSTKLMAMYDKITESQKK

| Compound | Percent Effect [1] [%] | Percent Effect [2] [%] | Percent Effect [3] [%] | Percent Effect [4] [%] | Percent Effect [5] [%] | Percent Effect [6] [%] | Percent Effect [7] [%] | Percent Effect [8] [%] | Percent Effect [9] [%] | Percent Effect [10] [%] |
| --- | --- | --- | --- | --- | --- | --- | --- | --- | --- | --- |
| NC(=O)c1cc(C2CCCN(CCOCC(F)(F)F)C2)n[nH]1 (stereo not given) | -3.84 | 2.56 | -22.8 | 9.3 | -5.33 | 8.45 | -4.53 | 2.39 | 10.8 | 26.2 |
| CCc1nc(CNCC2CCCN2c2cc(NC)ncn2)cs1 (stereo not given) | -1.05 | 0 | 1.02 | 9.48 | 1.64 | 6.91 | -11.3 | 3.35 | 6.02 | -3.49 |
| Cc1ncsc1C(=O)N(Cc1cccnc1)C1CC1 | -0.351 | 2.56 | 10 | 5.92 | 4.1 | -1.45 | 16.3 | 1.44 | 8.43 | -2.14 |
| Cc1cnn(C2CCCN(C(=O)c3cc(C4CC4)on3)C2)c1 (stereo not given) | -4.9 | 10.3 | -6.25 | 5.16 | 0.82 | -0.939 | -0.883 | 4.31 | 10.8 | -1.27 |
| Cc1cc(CN(C)C(=O)c2ccc(F)cc2Br)no1 | -3.65 | 10.3 | -16.2 | -5.35 | -1.23 | 15.3 | 28.1 | 3.35 | 10.8 | -3.45 |
| CC(=O)N1CC(=O)N(c2ccccc2)CC12CCN(CC1CC1)C2 (stereo not given) | -11 | 1.3 | 22.2 | -1.27 | -2.02 | 12.1 | 15.9 | 2.63 | -5.13 | -0.48 |
| CC(C)(C)C(=O)N1C[C@H](c2ccsc2)[C@H]2CN(Cc3cccs3)CC[C@H]21 | -0.241 | 17.3 | -5.01 | 2.37 | 2.65 | 17.1 | 56.8 | 2.12 | 17.5 | -22 |
| O=C1C(NCc2nnc3n2CCCC3)CCN1CC(F)(F)F (stereo not given) | -2.08 | 2.56 | -21.5 | 8.73 | -2.05 | 1.79 | 4.98 | 1.44 | 8.43 | -0.359 |
| Cc1nc(C2CCCN(C(=O)CO)C2)cc(N2CCOCC2)n1 (stereo not given) | -7.77 | 0 | 22.8 | 9.02 | -2.45 | 13.7 | 6.91 | 3.72 | 14.6 | -5.28 |
| CN1CCN(c2ncnc3c2c(C(=O)NC2CC2)c2ccccn23)CC1 | -0.824 | -6.49 | 1.78 | -5.16 | 3.24 | -2.56 | 0.0174 | -1.58 | 0 | -13.6 |
